From PubChem
Shown are actives, neighbours in structure and some others; about 0.99% of the full set was active somewhere.
TRPML1 blocker: inhibitors of human TRPML1 channel; Q9GZU1; TRPML1-inducible cells, Ca2+ dye fluorescence, FDSS; active compounds read low; inhibition of EC80 agonist-evoked calcium signal; activity change, negative = inhibition, % (test concentration not listed); 0.02% of 390,000 active; AID 624415; in the data active = activity change below about -50%; inconclusive = between about -30% and that limit;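 note: stimulus is agonist 54-4 at its EC80 concentration; % is set by controls: 0 for no effect and ±100 for the full control effect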
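Calcium fluorescence in TRPML1-DL cells induced overnight with Tet: a 110 s read after compound pin addition, then a 110 s antagonist read after challenge with 54-4 at 4 uM final (EC80).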
TRPML1 agonist: human mucolipin-1 channel agonism. TRPML1-expressing cells, Ca2+ dye fluorescence, FDSS. activation, % (concentration not given with the values). 0.12% of 410,000 active; in the data active = activation above about 50%; inconclusive = mostly about 30% to 49%; note: 0% is about no effect
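Calcium fluorescence on an FDSS kinetic reader gave the read-out. Tet-induced TRPML1-DL cells were plated overnight, dye-loaded (Ca8 with quencher, 45-90 min, room temperature, dark), then read 110 s after compound addition, and again 110 s after 4uM final 54-4 (EC80).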
TRPV1 agonist: activates the human vanilloid receptor TRPV1; 0.19% of 320,000 active; Q8NER1; TRPV1-expressing cells, Fluo-8 calcium influx, agonist mode; activation, % at 8.33 µM; in the data active = activation above about 80%; inconclusive = between about 30% and that limit; note: 0% is about no effect
Target sequence (Q8NER1 whole entry, looked up): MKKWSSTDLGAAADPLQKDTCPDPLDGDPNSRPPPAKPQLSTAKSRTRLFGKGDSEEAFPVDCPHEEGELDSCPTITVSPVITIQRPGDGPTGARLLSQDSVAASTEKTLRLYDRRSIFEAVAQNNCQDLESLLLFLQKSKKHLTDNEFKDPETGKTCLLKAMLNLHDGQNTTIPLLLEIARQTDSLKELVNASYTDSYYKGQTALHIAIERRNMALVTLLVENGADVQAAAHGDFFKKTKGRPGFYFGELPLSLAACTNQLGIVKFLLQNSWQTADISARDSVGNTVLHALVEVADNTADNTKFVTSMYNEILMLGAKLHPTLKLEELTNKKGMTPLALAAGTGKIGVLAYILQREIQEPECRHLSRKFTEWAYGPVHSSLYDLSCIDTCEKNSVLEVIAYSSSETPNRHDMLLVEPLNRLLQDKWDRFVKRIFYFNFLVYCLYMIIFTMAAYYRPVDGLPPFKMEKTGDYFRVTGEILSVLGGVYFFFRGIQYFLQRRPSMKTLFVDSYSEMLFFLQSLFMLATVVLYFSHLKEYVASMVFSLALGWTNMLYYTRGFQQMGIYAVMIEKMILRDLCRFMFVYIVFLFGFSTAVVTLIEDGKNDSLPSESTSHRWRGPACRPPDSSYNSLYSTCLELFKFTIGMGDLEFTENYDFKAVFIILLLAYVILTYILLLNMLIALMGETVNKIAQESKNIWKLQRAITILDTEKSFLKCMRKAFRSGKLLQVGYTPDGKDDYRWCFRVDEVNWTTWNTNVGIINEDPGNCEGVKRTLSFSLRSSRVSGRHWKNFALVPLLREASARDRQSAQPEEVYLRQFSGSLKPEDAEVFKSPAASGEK
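Cells expressing TRPV1 were dye-loaded with Fluo-8 and read kinetically: 10 s baseline, 3 min after compound (agonist portion), then 2 min after EC20 capsaicin (allosteric enhancer portion). Calcium-bound dye fluorescence at 480/520 nm.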
TRHR agonist: activates the human TRH receptor; P34981; TRHR cells, calcium flux fluo-8, FDSS agonist mode; activation, % at 2 µM; 0.18% of 360,000 active; AID 493084; in the data active = activation above about 30%; note: 0% is about no effect
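Read-out: compound-evoked intracellular calcium rise in TRHR cells, fluo-8 dye, kinetic FDSS fluorescence at 1 s/cycle following a 10-cycle baseline. Cells cultured overnight before dye loading (30 min–1.5 h, RT).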
TRPV1 PAM: enhances activation of the human vanilloid receptor TRPV1 | Q8NER1 | TRPV1-expressing cells, Fluo-8 calcium influx, capsaicin EC20 potentiation | potentiation, % at 8.33 µM | 0.02% of 320,000 active | AID 540277; in the data active = potentiation above about 80%; inconclusive = between about 30% and that limit; note: 0% is about no effect
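TRPV1-expressing cells were cultured overnight at 35.5C and loaded with Fluo-8 calcium dye for 40 to 90 min at room temperature. After a 10 s baseline, compound was added and calcium influx was read kinetically for 3 min (ex 480/em 520 nm).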
TRHR enhancer: TRH receptor (human) allosteric enhancement. TRHR cells, fluo-8 calcium fluorescence, EC20 TRH enhancement. 0.66% of 360,000 active. AID 493056. enhancement, % at 2 µM; in the data active = enhancement above about 30%; note: 0% is about no effect
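TRHR-expressing cells loaded with fluo-8 calcium dye were read kinetically (ex 480/em 530) during compound addition, then stimulated with an EC20 of TRH (10 nM final). Enhancement of the Gq-mediated intracellular calcium response was scored.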
The depositor's hits bear a star; ? = inconclusive; · = no result shown.

SMILES | TRPML1 blocker | TRPML1 agonist | TRPV1 agonist | TRHR agonist | TRPV1 PAM | TRHR enhancer
C=CCN1C(=O)/C(=C/c2ccc(N(C)C)cc2)S/C1=N\c1nnc(CC)s1 | · | · | 28 | 53* | 9 | 7
CCCCCCCCCCN(CCCCCCCCCC)c1ccc(/C=C/c2ccnc3ccccc23)cc1 | · | 1 | · | · | · | ·
Cc1ccc(C2/C(=C(\O)c3c(C)nc4c(C)cccn34)C(=O)C(=O)N2CCN(C)C)o1 (configuration not stated) | -9 | 1 | · | · | · | ·
O=C(COC(=O)CCC(=O)c1ccc(F)cc1)Nc1cccc(S(=O)(=O)N2CCOCC2)c1 | 27 | 0 | 11 | 0 | -10 | 33*
Cc1ccc(OC(=O)c2cc(C)nn2C(C)(C)C)cc1 | -5 | -1 | · | 0 | · | 36*
COc1ccc(CNCc2ccccc2)cc1COc1ccc(NC(C)=O)cc1 | · | 0 | · | · | · | ·
CN(C)c1cccc(C(=O)N(C)C2CCCN(Cc3ccccc3F)C2)c1 (configuration not stated) | -6 | 0 | -8 | 0 | 6 | 31*
COc1ccccc1C(=O)COC(=O)C(CCSC)NC(=O)COc1ccccc1 (configuration not stated) | 5 | 1 | 6 | 0 | 2 | 30*
O=C1N=C(N2CCCCC2)S/C1=C\c1ccc(Br)cc1 | 1 | 0 | 87* | 0 | 7 | 0
O=C(O)c1ccc(N/N=C/c2cccc(F)c2)cc1 | -3 | 0 | -5 | 0 | 4 | 3
COc1cc(C)nc(NCc2ccccc2)n1 | 0 | -1 | 29 | 0 | -18 | -3
COc1ccc(-n2c(SCc3nc(-c4ccc(C)cc4)no3)nnc2-c2ccccc2)cc1 | -18 | -1 | · | 1 | · | 6
CN(C)S(=O)(=O)c1ccc(Cl)c(NC(=O)CN2C(=O)NC3(CCCC3)C2=O)c1 | -5 | 0 | -1 | 0 | -5 | -1
O=C(CN1CCN(Cc2ccc(F)cc2)C1=O)NCc1ccc(F)cc1 | ? | 1 | · | -1 | · | 1
Cc1cc(C(=O)NNC(=S)NCc2ccccc2)cs1 | 47 | -1 | 2 | 0 | 2 | 1
COc1ccc(NC(=O)c2ccc3ncsc3c2)c2ccccc12 | 10 | 1 | 88* | 0 | 3 | -4
O=c1[nH]c2ccc(S(=O)(=O)N3CCN(S(=O)(=O)c4c(F)cccc4F)CC3)cc2[nH]c1=O | · | · | · | 0 | · | -6
Cc1ccnc2c(N)cccc12 | · | 0 | · | · | · | ·
COCCNC(=O)c1cnn2c(C(F)F)cc(-c3ccc(C)cc3)nc12 | 10 | 4 | ? | -1 | 3 | -2
CC(C)c1ccc(NC(=O)c2cccc(Br)c2)cc1 | -14 | -1 | 93* | 0 | 6 | -7
CCCCn1c(N)c(Br)c(=O)[nH]c1=O | -10 | 0 | -2 | 0 | 2 | -2
CCNC(=S)N(CCO)Cc1cc2cc3c(cc2[nH]c1=O)OCO3 | · | · | -2 | 0 | -11 | 34*
O=C(NCCSCc1ccccc1)C1CCN(S(=O)(=O)Cc2ccccc2)CC1 | 4 | -1 | · | 0 | · | 2
CC1CCCN(S(=O)(=O)c2cc3c4c(c2)CC(=O)N4CCC3)C1 (configuration not stated) | 1 | -1 | · | 0 | · | -4
O=C(Nc1cccnc1)C1=NN(C2CCS(=O)(=O)C2)C(=O)CC1 (configuration not stated) | 8 | 1 | 0 | 0 | 2 | 39*
SMILES | TRPML1 blocker | TRPML1 agonist | TRPV1 agonist | TRHR agonist | TRPV1 PAM | TRHR enhancer
CC(=NO)c1ccc2c(c1)Cc1cc([N+](=O)[O-])ccc1-2 | 30 | 1 | · | · | · | ·
COc1ccc(NC(=O)Cn2cc(S(=O)(=O)N3CCC(C)CC3)c3ccccc3c2=O)cc1Cl | 1 | 1 | · | 2 | · | -4
CCN(c1ccccc1)c1nc(N)nc(C#N)n1 | · | -1 | · | · | · | ·
COc1cccc(NC(=O)Nc2ccc(C(C)(C)C)cc2)c1 | 4 | -1 | 82* | 1 | -3 | 2
NC(=O)c1oc2ccccc2c1NC(=O)C1CCCCC1 | 4 | -1 | 23 | 0 | -14 | 38*
COc1ccc2nc(-c3ccccc3)cc(C(=O)OCC(=O)N3CC(C)OC(C)C3)c2c1 (configuration not stated) | 42 | 6 | 17 | 4 | -6 | 41*
O=C(CSc1ccc(Cl)cc1)c1ccco1 | -1 | 0 | 1 | 0 | 9 | 36*
Cc1nc(Nc2ccc3c(c2)OCCO3)c2oc3ccccc3c2n1 | 7 | -1 | 82* | -1 | -3 | -4
COc1ccc(OCCC(=O)OCC(=O)Nc2cccc(S(=O)(=O)N3CCOCC3)c2)cc1 | 1 | 0 | 2 | 0 | 11 | 0
CCOC(=O)C1CCC(CN(Cc2cccc(Br)c2)S(=O)(=O)c2ccc(Cl)cc2)CC1 (configuration not stated) | 27 | 2 | · | 2 | · | 0
Cc1ccccc1OCC(=O)OCC(=O)Nc1cc(S(C)(=O)=O)ccc1Cl | 1 | 1 | -1 | 0 | ? | 37*
Cc1cn(C)c(CC(=O)Nc2cccc(C#N)c2)c1C(=O)O | -11 | -1 | · | 0 | · | 32*
Cc1ccc(Cl)cc1NC(=O)c1nnn(Cc2ccccc2)c1N | -4 | -1 | · | 2 | · | 31*
Clc1cccc(CNc2ncnc3nc[nH]c23)c1 | · | -1 | · | · | · | ·
Nc1nonc1C(=O)N/N=C/c1cc(Br)ccc1O | 14 | 13 | ? | 45* | -15 | 11
COc1ccc(OCCOc2ccc(S(=O)(=O)N3CCCC3)cc2[N+](=O)[O-])cc1 | 28 | 2 | 2 | 0 | 0 | 3
COc1cccc(CN2Cc3cccc4c3[C@H](C=CC4)CC2=O)c1 | · | 0 | · | · | · | ·
Cc1ccccc1NC(=O)c1ccc(-c2ccc(Cl)cc2Cl)o1 | -51* | 3 | 15 | 0 | 3 | -4
Cc1cccc(C(=O)NNC(=O)c2c(O)c3ccccc3n(C)c2=O)c1 | 1 | 0 | 1 | -1 | 11 | 37*
CCN(CC)c1ccc(NC(=O)c2ccc3c(c2)OCO3)cc1 | 1 | 1 | 83* | 0 | -11 | 23
